This note sets out measurements from PubChem BioAssay (NCATS).

Values without a mark were called inactive. Records with an inconclusive call do not appear. Calls of active or inactive are those of the source. Unless noted, calls follow the shape of the dose curve; as a rule, active = well fitted curve in the direction sought with a large enough effect; inconclusive = small, poorly fitted or top-dose-only effect, or another doubt; inactive = no such curve, though single readings can be large; an effect the other way counts as inactive or inconclusive. Where only a bound is given, the exact number is not on record here.

Test [1] concerns the target Cytochrome P450 1A2 (Homo sapiens) (UniProt P05177). The test is described as follows: p450-cyp1a2 (AID 410; calls by dose curve; also: potency is read from the fitted curve at half-maximal effect). A digest of the protocol: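 Luminescent demethylation readout: Luciferin-ME (100uM, equal to Km) turned over by 20nM CYP1A2 for 60 min at room temperature after NADPH regeneration addition, following 10 min compound preincubation. Normalization used 57 uM furafylline as full inhibition.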

Test [2] concerns the target Glucocorticoid receptor (Homo sapiens) (UniProt P04150). Description: GR-GFP Redistribution (AID 450;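 active = compounds whose dose series gives a full or clear partial fitted curve of increased nuclear translocation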; also: potency is read from the fitted curve at half-maximal effect). Particulars: U2OS GR-GFP nuclear translocation, laser cytometry, 2 h.
The target is the same in test [3]. Description: GR-EFC Redistribution (AID 451; calls by dose curve; also: potency is read from the fitted curve at half-maximal effect). The note with it: CHO-K1 GR-EFC translocation, beta-gal luminescence, 2 h. A digest of the protocol: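 Translocation of GR-ED fusion to nuclear EA restores b-gal, read by luminescence after 1 h room-temperature detection. Engineered CHO-K1 biosensor cells, 1,000/well, exposed 2 h at 37 C to titrations up to 46 uM final.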

For test [4], the target named is Mitogen-activated protein kinase 10 (Mus musculus) (UniProt Q61831). Description: JNK3 AlphaScreen Assay (AID 530; active = well fitted curve in either direction with a large enough effect, not every such curve was filed as active;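 also: kinase came from lysate of stimulated human HepG2 cells; signal reports phosphorylation of biotinylated GST-cJun 1-79 at Ser73 with 10 µM ATP; series mostly up to about 57 µM; % is scaled to controls: 0 for no effect and ±100 for the full control effect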). In outline: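 qHTS titrations with 15 min compound pre-incubation before adding ATP (10 uM final). Read-out: AlphaScreen of Ser73-phosphorylated biotin-GST-cJun using HepG2 lysate JNK3 activated by IL-1β and TNFα.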
For test [5], the target named is Cytochrome P450 3A4 (Homo sapiens) (UniProt P08684). The test is described as follows: qHTS Assay for Activators of Cytochrome P450 3A4 (AID 885). Also: nearly all actives have a fitted effect of over 65% in size. In outline:
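Activators are scored by enhanced luminescence from CYP3A4 conversion of luciferin-PPXE (25uM, equal to KM) to luciferin, after 60 min at RT with an NADPH-regenerating system.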
On the technique in general: In qHTS, concentration-response curves come from the screen itself.

Test [6] has as its target Cytochrome P450 2D6 (Homo sapiens) (UniProt P10635). Description: qHTS Assay for Inhibitors and Substrates of Cytochrome P450 2D6 (AID 891). Also: potency is read from the fitted curve at half-maximal effect; nearly all actives have a fitted effect of over 60% in size. A digest of the protocol:
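Luminescent read-out of luciferin formed by 5 nM human CYP2D6 demethylating 30 uM Luciferin-ME EGE (Km level) over 60 min at room temperature after NADPH regeneration addition. Data normalized to full inhibition by 1.43 uM quinidine.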

Test [7] has as its target Cytochrome P450 2C19 (Homo sapiens) (UniProt P33261). The test is described as follows: qHTS Assay for Inhibitors and Substrates of Cytochrome P450 2C19 (AID 899). Also: potency is read from the fitted curve at half-maximal effect; nearly all actives have a fitted effect of over 60% in size. In outline: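 Luminescence readout of luciferin formed from 10uM Luciferin-H EGE (KM level) by 5 nM CYP2C19 in 50mM KPO4. 60 min NADPH-driven reaction at 37C after 10 min compound preincubation; data scaled to 57uM ketoconazole inhibition.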

The target in test [8] is DNA dC->dU-editing enzyme APOBEC-3G (Homo sapiens) (UniProt Q9HC16). Description: qHTS for inhibitors of Vif-A3G interactions: Validation (AID 588379). Also: 0% is about no effect. A digest of the protocol: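 Yellow fluorescence (Ex 488, Em 500-530) of Vif-coexpressing HeLa A3G-eYFP cells, scanned by Acumen cytometer, reports blocked A3G degradation. Cells plated at 700/well overnight at 37 deg C before compound addition, then a further overnight compound incubation at 37 deg C.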
DNA dC->dU-editing enzyme APOBEC-3G (Homo sapiens), sequence (Q9HC16 whole entry, looked up): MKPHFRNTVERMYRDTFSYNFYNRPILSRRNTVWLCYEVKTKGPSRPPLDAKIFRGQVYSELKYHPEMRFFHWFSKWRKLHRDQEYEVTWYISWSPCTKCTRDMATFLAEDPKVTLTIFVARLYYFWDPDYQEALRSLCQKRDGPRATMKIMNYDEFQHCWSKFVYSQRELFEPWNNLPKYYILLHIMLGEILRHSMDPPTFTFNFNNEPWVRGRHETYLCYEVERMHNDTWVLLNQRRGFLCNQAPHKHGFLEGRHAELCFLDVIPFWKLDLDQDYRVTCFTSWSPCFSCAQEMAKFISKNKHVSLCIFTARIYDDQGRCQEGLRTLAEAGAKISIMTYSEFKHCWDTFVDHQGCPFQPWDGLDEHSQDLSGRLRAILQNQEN

In test [9] the test system is Zika virus NS2B-NS3 protease. Description: Primary screen GU AMC qHTS for Zika virus inhibitors (AID 1347154).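 Also: 0% = no-inhibitor control and -100% = no-enzyme control; nearly all actives have a fitted effect of over 70% in size.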 A digest of the protocol:
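Fluorogenic AMC-substrate cleavage by noncovalent NS2B-NS3 protease complex (25 nM, pH 8.0 Tris buffer with Tween 20) followed for 15 minutes at room temperature (~20% conversion). Percent inhibition from ex340/em450 signal change, fitted by 4-parameter Hill equation.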

Test [10] can be described thus: Counterscreen qHTS for small molecule stabilizers of the endoplasmic reticulum resident proteome: GLuc-NoTag assay (AID 1508627).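 Also: series mostly up to about 76 µM; 0% = thapsigargin alone and -100% = DMSO vehicle control.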 In outline: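 Counterscreen line: SH-SY5Y-GLuc-NoTag cells, treated with compound 19 hr before a 4 hr, 100 nM thapsigargin calcium depletion. Secreted Gaussia luciferase in the medium was measured by luminescence after coelenterazine was added (0.07x final), with cells unlysed.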
Background: Counterscreens check selectivity or assay interference.

Test [11] in a line: Cell Viability qHTS for small molecule stabilizers of the endoplasmic reticulum resident proteome (AID 1508629).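 Also: human SH-SY5Y neuroblastoma cells carrying the GLuc-SERCaMP reporter; compound exposure about 46 h in total before the viability read; % is scaled to controls: 0 for no effect and ±100 for the full control effect.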 Particulars: cell viability counter-screen, 100 nM thapsigargin for final 4 h.
Test [12] can be described thus: Validation of Assay for Modulators of Lamin A Splicing (AID 1459; active = well fitted curve in the direction sought with a large enough effect in the signal ratio; the % refers to the signal ratio;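 also: cells exposed to compound for two days before reading; 0% is about no effect; ratio rise marks activators and ratio drop marks inhibitors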). In outline: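 Splicing correction is reported by an EGFP-containing lamin A minigene in stably transfected S3 HeLa cells, while DsRed2 controls for viability and nonspecific signal. Cells are exposed to compounds for 48 hrs before the GFP over RFP ratio is taken.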
Test [13] is described as follows: Counterscreen for APE1 Inhibitors: Fluorescent Dye Displacement Validation Assay (AID 1707).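 Also: plate controls were ThO with dsDNA and no compound for no effect and ThO without dsDNA for full effect.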 In outline: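 Endpoint fluorescence read at 480 nm excitation / 540 nm emission; DNA-binding compounds lower signal by displacing 250 nM Thiazole Orange from 50 nM dsDNA containing a tetrahydrofuran abasic site, Tris-HCl pH7.5 buffer with NaCl and MgCl2.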
For test [14], the target named is Endonuclease 4 (Escherichia coli (strain K12)) (UniProt P0A6C1). Description: Counterscreen for APE1 Inhibitors: qHTS Validation Assay for Inhibitors of Endonuclease IV (AID 1708). Also: % is scaled to controls: 0 for no effect and ±100 for the full control effect. A digest of the protocol: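 Incision of a double-stranded 50 nM TAMRA/BHQ-2 abasic substrate was followed kinetically (525/598 nm, reads every 60 s) after 15 min enzyme–compound preincubation with 2 nM EndoIV in pH 7.5 Tris buffer with MgCl2, DTT and Tween-20; concentration-response format.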

Test [15] can be described thus: qHTS for differential inhibitors of proliferation of Plasmodium falciparum line 7G8 (AID 1815).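 Also: potency is read from the fitted curve at half-maximal effect; parasite growth measured after three days of incubation.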
Test [16] in a line: qHTS for differential inhibitors of proliferation of Plasmodium falciparum line GB4 (AID 1816).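 Also: potency is read from the fitted curve at half-maximal effect; parasite growth measured after 72 h incubation.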 Particulars: Potency: Plasmodium falciparum GB4 proliferation inhibition.
Test [17] in a line: qHTS for differential inhibitors of proliferation of Plasmodium falciparum line 3D7 (AID 1876). Also: potency is read from the fitted curve at half-maximal effect.
Test [18] in a line: qHTS for differential inhibitors of proliferation of Plasmodium falciparum line Dd2 (AID 1882). Also: potency is read from the fitted curve at half-maximal effect; nearly all actives have a fitted effect of over 65% in size. The note with it: Potency: Plasmodium falciparum Dd2 proliferation inhibition. A digest of the protocol:
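SYBR Green DNA fluorescence (ex 485, em 535 nm) after overnight lysis quantifies parasite growth; compound exposure lasted 72 h at 37 C on infected red cells at 2.5% hematocrit, 0.3% parasitemia (final). Artemisinin 0.29 uM and vehicle wells define normalization.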

Test [19] in a line: qHTS for differential inhibitors of proliferation of Plasmodium falciparum line W2 (AID 1883).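 Also: potency is read from the fitted curve at half-maximal effect; parasites grown with compound for 72 h before lysis and staining.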 The note with it: Potency: Plasmodium falciparum W2 proliferation inhibition.
The nature of test [20]: qHTS for differential inhibitors of proliferation of Plasmodium falciparum line HB3 (AID 1886).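 Also: potency is read from the fitted curve at half-maximal effect; parasites grown with compound for 72 h before SYBR Green readout.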 Particulars: Potency: Plasmodium falciparum HB3 proliferation inhibition.
In test [21] the target is Ferritin light chain (Equus caballus) (UniProt P02791). The test is described as follows: qHTS Validation Assay for Identification of Novel General Anesthetics (AID 2323). Also: series mostly up to about 77 µM; % is scaled to controls: 0 for no effect and ±100 for the full control effect. A digest of the protocol: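 Apoferritin from horse spleen (10 uM) was mixed with 1-aminoanthracene at 50% saturation in PBS, then compounds were added. After 10 min at room temperature, fluorescence was read (ex 380 nm, em 535 nm) and normalized to free-probe and complex controls.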

The target in test [22] is ATP-dependent DNA helicase Q1 (Homo sapiens) (UniProt P46063). The test is described as follows: qHTS Validation Assay for Inhibitors of RecQ-Like Dna Helicase 1 (RECQ1) (AID 2353).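 Also: plate controls were DMSO vehicle for no effect and enzyme-free control for full effect.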 In outline:
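RECQ1T1 50 nM; forked duplex (20 bp + 30-nt ss tails) 200 nM, ATP 2 mM final; pH 8.0, 2 mM MgCl2, 2.5 ug/ml poly(dI-dC); 15 min compound preincubation; discontinuous kinetic read over 2 h at RT.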

The target of test [23] is RecQ-like DNA helicase BLM (Homo sapiens) (UniProt P54132). The test is described as follows: qHTS Validation Assay for Inhibitors of Bloom's syndrome helicase (BLM) (AID 2364).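 Also: plate controls were DMSO vehicle for no effect and enzyme-free control for full effect.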 In outline: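 Forked 20-bp duplex substrate (200 nM, TAMRA/BHQ-2) plus 2 mM ATP added after 15 min compound preincubation with 50 nM enzyme, pH 8.0, poly(dI-dC) 2.5 ug/ml. Strand separation followed by fluorescence (525/598 nm) over 2 h, normalized to enzyme-free and DMSO controls.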
RecQ-like DNA helicase BLM (Homo sapiens), sequence (P54132 whole entry, looked up): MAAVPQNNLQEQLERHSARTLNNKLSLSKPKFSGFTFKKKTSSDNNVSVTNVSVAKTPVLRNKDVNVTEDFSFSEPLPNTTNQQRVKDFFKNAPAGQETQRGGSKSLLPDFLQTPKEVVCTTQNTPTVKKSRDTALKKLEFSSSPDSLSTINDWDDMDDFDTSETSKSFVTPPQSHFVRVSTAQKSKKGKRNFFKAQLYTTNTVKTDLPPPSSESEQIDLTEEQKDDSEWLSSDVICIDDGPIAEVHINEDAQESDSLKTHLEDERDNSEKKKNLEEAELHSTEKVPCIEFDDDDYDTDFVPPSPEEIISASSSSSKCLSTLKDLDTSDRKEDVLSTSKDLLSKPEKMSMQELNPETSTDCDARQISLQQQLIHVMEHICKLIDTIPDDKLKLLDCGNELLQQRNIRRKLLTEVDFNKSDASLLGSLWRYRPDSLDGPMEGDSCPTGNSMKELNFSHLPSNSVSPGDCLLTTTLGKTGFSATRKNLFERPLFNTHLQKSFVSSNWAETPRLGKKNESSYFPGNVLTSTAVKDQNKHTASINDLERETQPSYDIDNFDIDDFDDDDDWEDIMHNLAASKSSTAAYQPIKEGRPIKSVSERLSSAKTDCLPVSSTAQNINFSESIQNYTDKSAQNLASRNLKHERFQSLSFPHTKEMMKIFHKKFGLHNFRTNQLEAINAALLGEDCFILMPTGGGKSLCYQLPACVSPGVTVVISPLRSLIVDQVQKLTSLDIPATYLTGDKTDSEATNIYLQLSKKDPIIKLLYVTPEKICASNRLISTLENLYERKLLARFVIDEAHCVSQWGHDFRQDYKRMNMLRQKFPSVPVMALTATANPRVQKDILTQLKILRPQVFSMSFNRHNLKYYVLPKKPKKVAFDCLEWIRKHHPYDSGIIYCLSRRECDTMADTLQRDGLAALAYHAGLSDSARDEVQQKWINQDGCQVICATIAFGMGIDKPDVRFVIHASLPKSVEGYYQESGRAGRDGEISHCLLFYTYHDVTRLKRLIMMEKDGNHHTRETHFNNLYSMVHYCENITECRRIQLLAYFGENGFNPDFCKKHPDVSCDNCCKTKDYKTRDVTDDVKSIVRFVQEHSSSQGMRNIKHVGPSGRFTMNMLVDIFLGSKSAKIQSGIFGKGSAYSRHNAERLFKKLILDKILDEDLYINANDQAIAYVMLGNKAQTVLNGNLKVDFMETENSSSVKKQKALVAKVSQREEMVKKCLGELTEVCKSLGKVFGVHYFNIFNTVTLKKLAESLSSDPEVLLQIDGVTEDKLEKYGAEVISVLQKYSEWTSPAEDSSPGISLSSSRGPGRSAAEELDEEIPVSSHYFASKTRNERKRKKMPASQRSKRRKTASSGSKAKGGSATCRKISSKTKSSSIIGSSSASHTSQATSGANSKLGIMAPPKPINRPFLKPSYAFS

A short description of test [24]: Validation screen for small molecules that induce DNA re-replication in MCF 10A normal breast cells (AID 463097). Also: 0% is about no effect; nearly all actives have a fitted effect of over 60% in size. In outline:
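DNA re-replication was detected as a rise in nuclei with elevated Hoechst fluorescence after a 48 hr compound exposure of MCF 10A cells at 37 C.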

Test [25] concerns the target M-phase phosphoprotein 8 (Homo sapiens) (UniProt Q99549). The test is described as follows: qHTS Validation Assay for Inhibitors for MPP8 Chromodomain Interactions with Methylated Histone Tails (AID 488949).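 Also: AlphaScreen signal from MPP8 chromodomain bound to biotinylated H3K9me3 peptide; top concentration of the series differs between compounds; % is scaled to controls: 0 for no effect and ±100 for the full control effect; nearly all actives have a fitted effect of over 55% in size.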 In outline: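 Disruption of the preformed MPP8–trimethyl-H3K9 peptide complex (both 50 nM, 30 min, RT) is measured after 30 min compound exposure, using AlphaScreen proximity beads; aurintricarboxylic acid titration serves as plate control.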

In test [26] the target is Thyrotropin receptor (Homo sapiens) (UniProt P16473). Description: qHTS Assay for Antagonists of the Thyroid Stimulating Hormone Receptor (AID 488980). Also: series mostly up to about 58 µM; 0% is about no effect. A digest of the protocol:
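Cells expressing human TSHR (HEK293) are dispensed in HBSS/HEPES containing 70 uM RO 20-1724, compound is added, then TSH at EC80 (4 nM final). Antibody in lysis buffer follows, 30 minutes at room temperature before HTRF detection.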

For test [27], the target named is Thyrotropin-releasing hormone receptor (Homo sapiens) (UniProt P34981). The test is described as follows: qHTS for Small Molecule Agonists and Allosteric Enhancers of Human TRH Receptor: Validation Screen for Agonists (AID 493127;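 active = calcium activation more than 3 SD above the typical response in the agonist read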;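 also: intracellular calcium rise by fluo-8 fluorescence before TRH EC20 addition; 0% is about no effect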). Particulars: TRH receptor agonist cell assay; at 2 µM; stronger effect = higher value. In outline: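 Compound-evoked intracellular calcium release in fluo-8-loaded TRHR cells, read kinetically on FDSS (Ex 480/Em 530, 1 s/cycle) after 23 nL pintool transfer. Agonist phase preceded 10 nM TRH EC20 addition.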

Test [28] has as its target Galactokinase (Homo sapiens) (UniProt P51570). Description: qHTS Validation Assay for Inhibitors of Human Galactokinase (GALK) (AID 493189). Also: 0% is about no effect. In outline:
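Compounds were pin-transferred into ATP buffer, then GALK-galactose mix was added (final 5 nM enzyme, 100 uM galactose, 35 uM ATP). After 1 h at room temperature, remaining ATP was measured luminescently.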

A short description of test [29]: Validation screen for small molecules that induce DNA re-replication in SW480 colon adenocarcinoma cells (AID 504364). Also: 0% is about no effect. In outline: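 Image-based DNA content read-out: Hoechst stain 40 min, total nuclear fluorescence intensity (ex 405 nm, em 500-530 nm) after 48 h compound exposure of 250 SW480 cells/well at 37 C, 5% CO2, versus DMSO vehicle.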
For test [30], the target named is Voltage-gated inwardly rectifying potassium channel KCNH2 (Homo sapiens) (UniProt Q12809). The test is described as follows: qHTS Assay for Small Molecule Inhibitors of the Human hERG Channel Activity (AID 588834).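 Also: U2OS cells transduced with hERG by BacMam; top concentration of the series differs between compounds; % is scaled to controls: 0 for no effect and ±100 for the full control effect; lower thallium flux fluorescence means stronger hERG block; nearly all actives have a fitted effect of over 50% in size.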 A digest of the protocol: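 Cells were infected with hERG-BacMam virus for 4 hrs at room temperature, grown overnight, then seeded at 2000/well. After dye loading and roughly 10 min compound treatment, thallium influx was triggered and fluorescence recorded.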

Test [31] concerns the target 3',5'-cyclic-AMP phosphodiesterase 4B (Homo sapiens) (UniProt Q07343). Description: qHTS Assay for Inhibitors of PDE-IV (AID 607; active = well fitted activation curve with a large enough effect in the main read-out, with a control signal flat, not every such curve was filed as active; also: % of control where 0% means no effect). In outline:
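The readout is membrane depolarisation from a cAMP-sensing CNG channel, detected with a potential dye at ex 535/em 590. Cells were HEK293-derived (endogenous PDE-IV) at 1000 cells/well, titrated up to 22.9 uM final.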

Test [32] has as its target Cytochrome P450 2C9 (Homo sapiens) (UniProt P11712). The test is described as follows: qHTS Assay for Inhibitors and Substrates of Cytochrome P450 2C9 (AID 883). Also: % is scaled to controls: 0 for no effect and ±100 for the full control effect; nearly all actives have a fitted effect of over 60% in size. In outline: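 Luminescent read-out of deoxyluciferin hydroxylation, normalized to 57uM sulphaphenazole (AC100). Reaction: 10nM enzyme, 100uM Luciferin-H (equal to KM), 25mM KPO4, 10 min compound preincubation, then 60 min with NADPH regeneration, both at 37C.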

Test [33] is described as follows: Confirmatory qHTS for small molecule stabilizers of the endoplasmic reticulum resident proteome: Secreted ER Calcium Modulated Protein (SERCaMP) assay (AID 1508628). Also: series mostly up to about 76 µM; % is scaled to controls: 0 for no effect and ±100 for the full control effect; nearly all actives have a fitted effect of over 40% in size. In outline: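 Reporter secretion upon ER calcium depletion (100 nM thapsigargin, 4 h, 37C) is measured as medium luminescence with coelenterazine, after 16 h compound pretreatment of SH-SY5Y-GLuc-SERCaMP cells; primary at three concentrations up to 38.3 uM, follow-up at 11 (up to 76.6 uM).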

Glucocorticoid receptor (Homo sapiens), sequence (P04150 whole entry, looked up, the tested form may be a part): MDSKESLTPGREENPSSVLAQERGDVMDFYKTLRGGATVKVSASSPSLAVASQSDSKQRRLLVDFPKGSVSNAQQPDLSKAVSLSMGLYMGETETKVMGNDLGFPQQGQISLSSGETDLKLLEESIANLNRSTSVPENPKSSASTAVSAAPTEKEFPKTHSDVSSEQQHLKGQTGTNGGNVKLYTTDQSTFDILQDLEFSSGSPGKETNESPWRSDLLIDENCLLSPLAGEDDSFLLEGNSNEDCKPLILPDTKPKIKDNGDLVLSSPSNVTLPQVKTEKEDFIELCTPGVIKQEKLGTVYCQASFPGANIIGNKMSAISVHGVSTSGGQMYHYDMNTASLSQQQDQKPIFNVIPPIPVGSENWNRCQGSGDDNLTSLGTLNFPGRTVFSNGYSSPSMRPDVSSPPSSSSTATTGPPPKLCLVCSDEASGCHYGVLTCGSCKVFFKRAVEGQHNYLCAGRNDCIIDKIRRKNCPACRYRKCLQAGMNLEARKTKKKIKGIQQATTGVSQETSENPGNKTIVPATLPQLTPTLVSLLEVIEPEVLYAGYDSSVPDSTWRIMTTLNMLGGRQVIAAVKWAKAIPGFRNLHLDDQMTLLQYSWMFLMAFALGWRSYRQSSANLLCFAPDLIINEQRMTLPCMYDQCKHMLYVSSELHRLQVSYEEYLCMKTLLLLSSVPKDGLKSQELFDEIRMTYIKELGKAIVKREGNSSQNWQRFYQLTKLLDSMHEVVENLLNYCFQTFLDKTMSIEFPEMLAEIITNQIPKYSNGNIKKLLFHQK
M-phase phosphoprotein 8 (Homo sapiens), sequence (Q99549 whole entry, looked up): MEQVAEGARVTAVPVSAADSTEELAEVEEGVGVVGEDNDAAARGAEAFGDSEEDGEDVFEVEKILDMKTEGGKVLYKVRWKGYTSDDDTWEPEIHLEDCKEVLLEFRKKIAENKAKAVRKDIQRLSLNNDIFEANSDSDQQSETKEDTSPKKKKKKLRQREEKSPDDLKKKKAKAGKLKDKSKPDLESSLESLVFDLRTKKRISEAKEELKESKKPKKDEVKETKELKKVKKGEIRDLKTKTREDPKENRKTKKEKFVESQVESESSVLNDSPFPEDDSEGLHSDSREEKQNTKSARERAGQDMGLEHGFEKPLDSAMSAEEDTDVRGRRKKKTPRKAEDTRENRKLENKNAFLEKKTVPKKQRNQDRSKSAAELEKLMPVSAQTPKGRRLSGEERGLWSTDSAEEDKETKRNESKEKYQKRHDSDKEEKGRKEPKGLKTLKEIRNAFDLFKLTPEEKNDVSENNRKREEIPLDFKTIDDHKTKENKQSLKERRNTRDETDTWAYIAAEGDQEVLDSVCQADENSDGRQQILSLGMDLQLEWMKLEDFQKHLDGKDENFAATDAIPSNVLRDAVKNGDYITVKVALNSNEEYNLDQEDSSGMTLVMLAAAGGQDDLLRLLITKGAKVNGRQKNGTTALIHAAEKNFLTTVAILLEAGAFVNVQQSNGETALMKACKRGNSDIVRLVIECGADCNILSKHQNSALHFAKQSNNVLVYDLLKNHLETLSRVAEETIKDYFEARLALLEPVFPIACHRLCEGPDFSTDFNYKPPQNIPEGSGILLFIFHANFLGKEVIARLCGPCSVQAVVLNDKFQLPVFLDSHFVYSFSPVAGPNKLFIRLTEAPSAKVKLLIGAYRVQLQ
Cytochrome P450 1A2 (Homo sapiens), sequence (P05177 whole entry, looked up): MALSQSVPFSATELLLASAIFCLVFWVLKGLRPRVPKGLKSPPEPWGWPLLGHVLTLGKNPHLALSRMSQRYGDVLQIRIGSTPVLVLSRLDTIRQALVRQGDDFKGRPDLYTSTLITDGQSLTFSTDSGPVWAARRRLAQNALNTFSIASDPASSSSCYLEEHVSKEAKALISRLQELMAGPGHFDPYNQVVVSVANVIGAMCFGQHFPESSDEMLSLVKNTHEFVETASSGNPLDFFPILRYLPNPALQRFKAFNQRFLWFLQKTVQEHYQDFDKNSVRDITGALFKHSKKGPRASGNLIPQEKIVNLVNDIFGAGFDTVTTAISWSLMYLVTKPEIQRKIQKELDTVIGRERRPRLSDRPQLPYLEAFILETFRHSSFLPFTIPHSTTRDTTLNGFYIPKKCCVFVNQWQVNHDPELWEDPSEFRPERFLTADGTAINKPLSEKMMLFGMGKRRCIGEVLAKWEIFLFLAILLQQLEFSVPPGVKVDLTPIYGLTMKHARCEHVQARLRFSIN
Cytochrome P450 2C9 (Homo sapiens), sequence (P11712 whole entry, looked up): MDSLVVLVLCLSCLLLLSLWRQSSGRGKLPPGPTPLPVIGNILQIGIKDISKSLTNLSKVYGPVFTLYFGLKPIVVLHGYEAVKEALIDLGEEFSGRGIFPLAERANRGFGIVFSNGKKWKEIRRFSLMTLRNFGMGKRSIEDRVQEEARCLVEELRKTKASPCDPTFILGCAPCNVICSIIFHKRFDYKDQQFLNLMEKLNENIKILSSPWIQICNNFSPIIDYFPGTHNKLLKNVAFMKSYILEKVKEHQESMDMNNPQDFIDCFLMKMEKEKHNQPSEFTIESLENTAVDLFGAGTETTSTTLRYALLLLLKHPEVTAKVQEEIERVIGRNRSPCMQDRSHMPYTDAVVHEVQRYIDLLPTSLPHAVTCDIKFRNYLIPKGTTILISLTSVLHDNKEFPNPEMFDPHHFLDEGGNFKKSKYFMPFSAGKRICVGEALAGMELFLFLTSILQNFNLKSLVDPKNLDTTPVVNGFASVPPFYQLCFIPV
Cytochrome P450 2C19 (Homo sapiens), sequence (P33261 whole entry, looked up): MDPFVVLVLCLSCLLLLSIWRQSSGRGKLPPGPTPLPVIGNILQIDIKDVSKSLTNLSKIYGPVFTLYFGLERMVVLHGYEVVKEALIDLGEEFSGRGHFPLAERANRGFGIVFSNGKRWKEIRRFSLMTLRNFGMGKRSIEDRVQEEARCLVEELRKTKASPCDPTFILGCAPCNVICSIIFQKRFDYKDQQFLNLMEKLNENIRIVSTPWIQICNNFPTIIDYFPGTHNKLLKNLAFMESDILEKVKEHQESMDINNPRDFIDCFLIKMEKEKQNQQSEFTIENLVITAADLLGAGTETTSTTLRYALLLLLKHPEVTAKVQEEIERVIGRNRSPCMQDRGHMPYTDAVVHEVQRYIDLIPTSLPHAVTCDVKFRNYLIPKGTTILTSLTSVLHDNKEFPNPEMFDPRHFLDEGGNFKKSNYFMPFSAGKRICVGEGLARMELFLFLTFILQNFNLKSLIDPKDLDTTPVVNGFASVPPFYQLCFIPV

Consider `CN1CCN(C2=Cc3ccccc3Oc3ccc(Cl)cc32)CC1`, for which the Potency in [1] was 20 µM (active); in test [2], above 46 µM; in [3], above 46 µM; in test [6], 0.0398 µM (active); in [7] it was 3.98 µM (active). In addition, the Potency result in [4], in test [5], in [8], in test [9] and in [10] was “inactive” throughout. The max response in [11] is 13.7%.
Take `Cc1ccc(OCC(O)C(C)NC(C)C)c2c1CCC2` (stereo not drawn): the result in test [12], in [21], in test [26], in test [28] and in [29] was inactive. The Potency result in test [13], in [14], in test [22], in test [23], in test [24] and in test [25] was “inactive” each time. Further, the Potency entry in [30] and in test [9] was “inactive” each time. The Potency in [15] was 2.82 µM (active); in [16], 2.82 µM (active); in test [17] it was 11.2 µM (active); in test [18], 12.6 µM (active); in test [19] it was 1.58 µM (active); in test [20] it was 11.2 µM (active). For the same compound, in test [27], the activation is 2.81%.
As to `N=C(N)SCCN=C(N)N`, the Potency entry in test [9] and in test [10] was “inactive” each time. Moreover, the max response in test [11] was -2.13%.
On to `C[C@@H](NCc1cc(Br)cc2[nH]c(=O)c(=O)[nH]c12)P(=O)(O)O`, for which the figures for the Potency in test [2] and in test [3] were 0.264 µM (active) and above 46 µM, respectively. Besides, the Potency entry in test [4], in test [31], in test [32], in test [8], in test [9] and in [10] was “inactive” throughout. Moreover, the Potency result in test [33] was “inactive”.
